In PubChem BioAssay (Tox21):
Results filed as inconclusive are left out. The source made the active and inactive calls. Unless noted, the call rests on the fitted dose curve.

Key:
[1] = Nuclear factor erythroid 2-related factor 2/antioxidant responsive element (Nrf2/ARE) small molecule agonists: qHTS cell viability counter screen in human keratinocytes (AID 1919968; active means well fitted curve in the direction sought with a large enough effect in the repeat runs; an effect the other way counts as inactive or inconclusive; further: nearly all actives have a fitted effect of over 55% in size)
Summary of the method: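 KeratinoSens cells (HaCaT keratinocytes stably carrying an ARE-luciferase reporter) were seeded at 1,500 cells/well and rested 5 h at 37 C/5% CO2. They were then exposed to compounds in DMSO for 23 h. Viability was read by CellTiter-Fluor fluorescence after 1 h.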

[2] = Nuclear factor erythroid 2-related factor 2/antioxidant responsive element (Nrf2/ARE) small molecule agonists: luciferase reporter gene qHTS assay in human keratinocytes (AID 1919969); further: nearly all actives have a fitted effect of over 35% in size
[3] = molecular target: KiSS-1 receptor (Homo sapiens) (UniProt Q969F8); assay: Human kisspeptin (KISS1R) small molecule agonists, calcium flux assay in KISS1R-HEK293 cells (AID 1920064; active means well fitted curve in the direction sought with a large enough effect in the repeat runs; an effect the other way counts as inactive or inconclusive)
Sequence of KiSS-1 receptor (Homo sapiens) (Q969F8 whole entry, looked up): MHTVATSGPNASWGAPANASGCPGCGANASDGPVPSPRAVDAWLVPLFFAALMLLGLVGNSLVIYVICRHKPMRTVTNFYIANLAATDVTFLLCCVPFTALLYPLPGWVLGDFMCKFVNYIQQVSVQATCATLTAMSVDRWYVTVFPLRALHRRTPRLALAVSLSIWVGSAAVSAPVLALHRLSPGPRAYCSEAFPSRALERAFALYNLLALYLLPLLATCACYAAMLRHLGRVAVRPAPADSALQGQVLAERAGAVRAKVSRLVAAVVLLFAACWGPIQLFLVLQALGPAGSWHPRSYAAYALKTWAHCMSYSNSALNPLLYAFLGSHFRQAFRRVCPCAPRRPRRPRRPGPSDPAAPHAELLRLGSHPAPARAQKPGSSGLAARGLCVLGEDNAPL
Summary of the method: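 HEK293 cells stably expressing human KISS1R were plated 18 h at 37 °C, loaded with calcium dye for 1 h at 37 °C, then given compound by pin tool. Fluorescence (Ex/Em 480/540) was read kinetically for 3 min.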

[4] = G protein-coupled receptor (GPCR) small molecule agonists, calcium flux assay: HEK293 wild type cell line counter screen (AID 1920065)
Summary of the method: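 Cells were plated and cultured 18 h at 37 C/5% CO2, then loaded with calcium dye for 1 h at 37 C. Compounds in DMSO were pin-transferred in agonist mode, and fluorescence (Ex/Em 480/540) was read kinetically for 3 min at 1 s intervals.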

[5] = p53 small molecule agonists, cell-based qHTS assay with human liver microsomes: qHTS cell viability counter screen (AID 1963579); further: nearly all actives have a fitted effect of over 45% in size
Summary of the method: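 Tox21 library compounds, delivered from DMSO stocks, were tested on p53RE-bla cells together with 0.5 mg/mL human liver microsomes and 0.5 mg/mL NADPH (final) over 16 h at 37 C; CellTiter-Glo luminescence served as the cytotoxicity measure.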

[6] = p53 small molecule agonists, cell-based qHTS assay with rat liver microsomes: qHTS cell viability counter screen (AID 1963580); further: nearly all actives have a fitted effect of over 45% in size
Summary of the method: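 p53RE-bla HCT-116 cells (4,000/well) rested 5 h at 37 C, then given Tox21 compounds in DMSO with rat liver microsomes (0.5 mg/mL final) plus NADPH (0.5 mg/mL final) for 16 h at 37 C. Viability read by CellTiter-Glo luminescence after 30 min at room temperature.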

[7] = p53 small molecule agonists, cell-based qHTS assay: qHTS cell viability counter screen (AID 1963581); further: nearly all actives have a fitted effect of over 45% in size
Summary of the method: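 p53RE-bla HCT-116 cells were exposed to compounds for 16 h at 37 C; after the beta-lactamase FRET read in the same wells, CellTiter-Glo was added and luminescence (intracellular ATP) read after 30 min at room temperature.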

[8] = molecular target: 5-hydroxytryptamine receptor 2A (Homo sapiens) (UniProt P28223); assay: 5-hydroxytryptamine receptor 2A (HTR2A) small molecule antagonists, cell-based qHTS assay (AID 1963586); further: nearly all actives have a fitted effect of over 45% in size
Sequence of 5-hydroxytryptamine receptor 2A (Homo sapiens) (P28223 whole entry, looked up): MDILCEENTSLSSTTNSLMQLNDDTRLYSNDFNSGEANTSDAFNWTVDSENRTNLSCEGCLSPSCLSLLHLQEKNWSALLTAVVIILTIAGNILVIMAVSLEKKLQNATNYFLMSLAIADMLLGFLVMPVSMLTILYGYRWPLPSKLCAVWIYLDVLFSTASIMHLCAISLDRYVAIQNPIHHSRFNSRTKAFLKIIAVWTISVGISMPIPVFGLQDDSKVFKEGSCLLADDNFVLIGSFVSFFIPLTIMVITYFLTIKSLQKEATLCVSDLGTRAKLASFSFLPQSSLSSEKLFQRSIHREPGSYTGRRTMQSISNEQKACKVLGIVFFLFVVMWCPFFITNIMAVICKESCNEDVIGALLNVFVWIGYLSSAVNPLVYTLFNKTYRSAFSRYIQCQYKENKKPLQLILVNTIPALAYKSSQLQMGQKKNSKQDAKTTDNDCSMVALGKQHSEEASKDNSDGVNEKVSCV
Summary of the method: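 Antagonist-mode intracellular calcium assay: DOI (4 nM) added after 5 min compound pre-incubation at room temperature to dye-loaded HTR2A-CHO cells. Fluorescence followed for 3 min, sampled every second.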

[9] = molecular target: 5-hydroxytryptamine receptor 2A (Homo sapiens) (UniProt P28223); assay: 5-hydroxytryptamine receptor 2A (HTR2A) small molecule agonists, cell-based qHTS assay (AID 1963587); further: nearly all actives have a fitted effect of over 30% in size
Summary of the method: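 HTR2A-CHO cells, plated 18 h at 37 C/5% CO2, dye-loaded 1 h at 37 C; compounds in DMSO added by pin tool (agonist mode). Intracellular calcium flux read as kinetic fluorescence on FDSS over 2 min at 1 s intervals.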

[10] = molecular target: Muscarinic acetylcholine receptor M1 (Homo sapiens) (UniProt P11229); assay: Cholinergic receptor muscarinic 1 (CHRM1) small molecule antagonists, cell-based qHTS assay (AID 1963588); further: nearly all actives have a fitted effect of over 40% in size
Sequence of Muscarinic acetylcholine receptor M1 (Homo sapiens) (P11229 whole entry, looked up): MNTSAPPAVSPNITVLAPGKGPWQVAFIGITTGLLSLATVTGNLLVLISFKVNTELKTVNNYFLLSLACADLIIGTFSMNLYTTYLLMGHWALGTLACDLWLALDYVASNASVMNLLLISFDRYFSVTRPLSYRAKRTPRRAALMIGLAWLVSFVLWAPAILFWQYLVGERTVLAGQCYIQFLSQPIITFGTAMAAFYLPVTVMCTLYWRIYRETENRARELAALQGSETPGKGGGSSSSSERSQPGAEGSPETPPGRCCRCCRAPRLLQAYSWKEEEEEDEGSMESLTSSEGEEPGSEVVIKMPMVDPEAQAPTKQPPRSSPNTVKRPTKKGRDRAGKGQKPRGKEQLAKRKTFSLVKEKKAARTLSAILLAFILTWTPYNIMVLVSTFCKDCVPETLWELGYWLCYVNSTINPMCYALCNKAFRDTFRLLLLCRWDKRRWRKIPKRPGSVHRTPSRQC
Summary of the method: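 CHRM1-CHO calcium-flux assay, antagonist mode. Cells were seeded 18 h, dye-loaded 1 h at 37 C and given compound for 5 min at RT, then acetylcholine was added at 50nM. FDSS fluorescence was read 3 min; 15 concentrations, three runs.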

[11] = molecular target: Muscarinic acetylcholine receptor M1 (Homo sapiens) (UniProt P11229); assay: Cholinergic receptor muscarinic 1 (CHRM1) small molecule agonists, cell-based qHTS assay (AID 1963589); further: nearly all actives have a fitted effect of over 35% in size
Summary of the method: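 CHO cells stably expressing human CHRM1, seeded 18 h at 37 C/5% CO2, dye-loaded 1 h at 37 C, then given compound in agonist mode; intracellular calcium fluorescence read kinetically at 1 s intervals. Fifteen concentrations, three independent runs.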

[12] = cAMP Responsive Elements (CRE) small molecule agonists, cell-based qHTS assay (AID 1963590)
Summary of the method: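 CRE-bla HEK 293T cells in DMEM with 10% dialyzed FBS, NEAA, pyruvate and 25 mM HEPES were plated 18 h at 37 C/5% CO2, then exposed to compounds in DMSO for 3 h before LiveBLAzer B/G FRET substrate addition.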

[13] = cAMP Responsive Elements (CRE) small molecule antagonists, cell-based qHTS assay (AID 1963591; active means well fitted inhibition curve with a large enough effect in the signal ratio in the repeat runs, not every such curve was filed as active; the % refers to the signal ratio)
Summary of the method: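 CRE-bla HEK293T cells were plated 18 h at 37 °C/5% CO2, pinned with compound in DMSO, then stimulated with NKH477 at 0.25 uM final for 3 h. LiveBLAzer B/G FRET substrate was added and plates incubated 2 h at room temperature.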

[14] = molecular target: Beta-2 adrenergic receptor (Homo sapiens) (UniProt P07550); assay: Adrenergic beta2 receptor (ADRB2) small molecule antagonists, cell-based qHTS assay (AID 1963592); further: series mostly up to about 92 µM; nearly all actives have a fitted effect of over 50% in size
Sequence of Beta-2 adrenergic receptor (Homo sapiens) (P07550 whole entry, looked up): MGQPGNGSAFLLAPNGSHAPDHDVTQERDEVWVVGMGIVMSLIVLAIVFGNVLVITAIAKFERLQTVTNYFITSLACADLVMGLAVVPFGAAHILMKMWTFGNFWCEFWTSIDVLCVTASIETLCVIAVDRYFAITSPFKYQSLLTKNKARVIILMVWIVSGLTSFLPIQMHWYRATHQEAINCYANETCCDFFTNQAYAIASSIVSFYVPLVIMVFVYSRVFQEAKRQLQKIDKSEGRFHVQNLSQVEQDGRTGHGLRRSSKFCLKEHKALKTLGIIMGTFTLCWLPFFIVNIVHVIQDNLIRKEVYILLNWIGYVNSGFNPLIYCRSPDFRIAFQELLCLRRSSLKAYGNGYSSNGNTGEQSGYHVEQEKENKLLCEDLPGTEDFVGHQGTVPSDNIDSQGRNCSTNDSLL
Summary of the method: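 Cells (CHO, stable ADRB2 overexpression) incubated 18-20hr at 37C; compounds added from DMSO; agonist mix (1nM isoproterenol, 100uM IBMX, 25uM Ro-20-1724) added; 0.5hr RT; d2-cAMP and anti-cAMP-cryptate added; 1hr RT; 665/615 nm read.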

[15] = molecular target: Beta-2 adrenergic receptor (Homo sapiens) (UniProt P07550); assay: Adrenergic beta2 receptor (ADRB2) small molecule agonists, cell-based qHTS assay (AID 1963593);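 further: CHO cells stably overexpressing human ADRB2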
Summary of the method: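 CHO cells stably over-expressing ADRB2 were plated overnight at 37C, then dosed with compounds plus a stimulation mix containing 100uM IBMX and 25uM Ro-20-1724 for 0.5hr at room temperature. cAMP was measured by HTRF competition, 1hr.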

[16] = molecular target: D(2) dopamine receptor (Homo sapiens) (UniProt P14416); assay: Dopamine D2 receptor (DRD2) small molecule agonists, cell-based qHTS assay (AID 1963594); further: nearly all actives have a fitted effect of over 35% in size
Sequence of D(2) dopamine receptor (Homo sapiens) (P14416 whole entry, looked up): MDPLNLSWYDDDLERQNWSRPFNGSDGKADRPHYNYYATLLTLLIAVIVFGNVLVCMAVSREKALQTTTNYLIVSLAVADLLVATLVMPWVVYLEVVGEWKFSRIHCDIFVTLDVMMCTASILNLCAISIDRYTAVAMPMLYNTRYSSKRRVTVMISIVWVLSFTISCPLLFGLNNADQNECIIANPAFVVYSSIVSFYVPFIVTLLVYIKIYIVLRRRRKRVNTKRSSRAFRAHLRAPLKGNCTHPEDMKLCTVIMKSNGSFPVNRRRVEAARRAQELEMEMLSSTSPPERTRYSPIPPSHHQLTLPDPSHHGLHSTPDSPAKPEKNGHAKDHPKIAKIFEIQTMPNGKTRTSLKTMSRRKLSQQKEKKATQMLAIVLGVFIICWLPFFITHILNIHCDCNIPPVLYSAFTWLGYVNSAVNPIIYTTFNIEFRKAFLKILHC
Summary of the method: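 HEK293 cells stably expressing DRD2 were cultured 24 h at 37 C, then given Ro20-1724 (0.1 mM final) and compounds for 10 min at room temperature. NKH477 (200nM) was then added for 30 min. cAMP was read by HTRF.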

[17] = molecular target: D(2) dopamine receptor (Homo sapiens) (UniProt P14416); assay: Dopamine D2 receptor (DRD2) small molecule antagonists, cell-based qHTS assay (AID 1963595; active means well fitted inhibition curve with a large enough effect in the signal ratio in the repeat runs, with a control signal flat; the % refers to the signal ratio)
Summary of the method: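 Antagonism was scored as restored cAMP in HEK293-DRD2 cells. These cells were stimulated with 200 nM NKH477 and 12 nM quinpirole for 30 min at room temperature, in the presence of 0.1 mM Ro20-1724.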

[18] = p53 small molecule agonists, cell-based qHTS assay with rat liver microsomes (AID 1963578)
Summary of the method: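 Each plate received p53RE-bla cells, then compound, then rat liver microsomes and NADPH (both 0.5 mg/mL final). Plates were held 16 h at 37 C, and beta-lactamase activity was detected with LiveBLAzer over 2 h.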

Measured: Potency

CC(Cc1ccccc1)(NC(=O)CN)c1ccccc1 (stereo not drawn)
not listed: [16] | [17] | [18]
inactive: all other assays above

COC(=O)c1ccc(C(=O)OC)c(C(=O)OC)c1
not listed: [9] | [13] | [18]
inactive: all other assays above

O=C=NCC1CCCC(CN=C=O)C1 (stereo not drawn)
not listed: [10] | [15] | [16] | [18]
inactive: all other assays above

C[C@]12CCC(=O)C=C1CC[C@H]1[C@@H]3CC[C@](O)(C(=O)CO)[C@@]3(C)C[C@H](O)[C@@]12F
not listed: [10] | [15] | [16] | [18]
inactive: all other assays above

S=C([S-])NCCNC(=S)[S-].[Mn+2]
not listed: [10] | [13] | [17] | [18]
inactive: all other assays above

CCOc1ccc(OCC)c(Cl)c1
not listed: [7] | [18]
inactive: all other assays above

CC(C)(C)C(=O)c1ccccc1
not listed: [10] | [12] | [15]
inactive: all other assays above
